# PubChem BioAssay (Tox21)
# The source made the active and inactive calls. The call rests on the fitted dose curve; in most records, active means well fitted curve in the direction sought with a large enough effect in the repeat runs; inconclusive means weak or mixed curves; inactive means flat fitted curve, though single readings scatter.
# Assay: qHTS assay to test for compound auto fluorescence at 535 nm (green) in HEK293 cell free culture (AID 720682)
# Settings: cell-free medium, green autofluorescence 485/535 nm, stronger effect = higher value; series mostly up to 46 µM; activity change: at the top concentration
# Excerpt: U.S. Tox21 Program National Center for Advancing Translational Sciences [NCATS] NIH Chemical Genomics Center [NCGC] U.S. Environmental Protection Agency [EPA] National Institutes of Environmental Health Sciences [NIEHS] National Toxicology Program [NTP] U.S. Food and Drug Administration [FDA] Tox21 Assay Overview: Compound auto fluorescence often interferes with screening of the compound library against various biological targets and signaling pathways. Some of these compounds may have fluorophoric properties. Such properties may interfere with the assay outputs resulting in false positives and/or negatives. To decrease such complications and ensure the compound activities are relevant in terms of biological response, the Tox21 10K compound library was screened for auto fluorescence. From the fluorophores used as reporter signals in our screening assays, the auto fluorescence equivalencies of compounds against three fluorophores have been evaluated: Triamterene, Fluorescein and Rose Bengal sodium for blue, green and red fluorescence, respectively. The fluorescence intensities were measured using Excitation/Emission wavelengths at 405/460nm, 485/535nm and 540/590nm for blue, green and red labels, respectively. This assay includes the green fluorescence data.
# Tox21 Assay Protocol Summary: 5 uL of culture medium (DMEM containing 10% FBS) per well was dispensed into black wall/clear bottom 1536-well plates using a Multidrop Combi Dispenser (ThermoFisher Scientific, Waltham, MA). After 23 nL compound or DMSO vehicle was transferred into assay plate by a pintool work station (Kalypsys, San Diego, CA), fluorescence intensities in the assay plates were measured by an Envision (PerkinElmer, Shelton, CT) plate reader using three labels for measuring blue, green and red fluorescence at […] 460, 535 and 590nm respectively.
# On the % scale 0 is the no-effect control and ±100 the full control effect.
row,Structure (SMILES),activity change
1,CC(=O)O[C@H]1C[C@H](O[C@H]2[C@@H](O)C[C@H](O[C@H]3[C@@H](O)C[C@H](OC4CC[C@@]5(C)C(CC[C@@H]6[C@@H]5CC[C@]5(C)[C@@H](C7=CC(=O)OC7)[C@@H](O)C[C@]65O)C4)O[C@@H]3C)O[C@@H]2C)O[C@H](C)[C@H]1O[C@@H]1O[C@H](CO)[C@@H](O)[C@H](O)[C@H]1O (some centres not stated),0.0437% (inactive)
2,CCC(=O)O[C@H]1[C@@H](N2CCCCC2)C[C@H]2[C@@H]3CC[C@H]4C[C@H](OC(C)=O)[C@@H](N5CCCCC5)C[C@]4(C)[C@H]3CC[C@@]21C,-0.0129% (inactive)
3,CN1CCN=C(c2ccccc2)c2cc(Cl)ccc21,0.0238% (inactive)
4,C[C@]12CC[C@H]3[C@@H](CCC4=CC(=O)CC[C@@]43C)[C@@H]1CC[C@@H]2OC(=O)CCc1ccccc1,-0.102% [at 91.3 µM] (inactive)
5,C#C[C@]1(OC(=O)CCCCCC)CC[C@H]2[C@@H]3CCC4=CC(=O)CC[C@@H]4[C@H]3CC[C@@]21C,0.0559% (inactive)
6,CCC(=O)O[C@](Cc1ccccc1)(c1ccccc1)[C@H](C)CN(C)C,0.0243% [at 91.3 µM] (inactive)
7,Clc1ccc([C@@H]2C[C@H]3CC[C@@H]2N3)cn1,0.0829% [at 91.3 µM] (inactive)
8,O=C(O)c1ccccc1[O-].O=C(O)c1ccccc1[O-].[Zn+2],-0.126% (inactive)
9,COc1cc(C[C@H](C)N)c(OC)cc1Br,-0.084% [at 95.7 µM] (inactive)
10,CN1C2CCC1CC(OC(c1ccccc1)c1ccc(Cl)cc1)C2 (configuration not stated),0.13% (inactive)
11,CC[C@@H](O)C(C[C@@H](C)N(C)C)(c1ccccc1)c1ccccc1,-0.103% [at 95.7 µM] (inactive)
12,Cc1ccc2c(c1)[C@]13CCCC[C@@H]1[C@H](C2)N(C)CC3,-0.0236% (inactive)
